Several values for one entry are separate records, joined by “and”; a condition that tells them apart may be missing. Equal entries are not always repeated. Screen size: about 360,000 compounds; about 25,000 (6.9%) were called active. Where a call stands in place of a potency, no number is given. Roughly 9% stayed inconclusive and do not appear here. Calls come from the whole dose curve; as a rule, active = well fitted inhibition curve with a large enough effect; inconclusive = small, poorly fitted or top-dose-only effect; inactive = flat fitted curve, though single readings scatter. The full list was thinned out, with actives kept by preference. Some structures have more than one record in an assay (separate samples or runs), and their calls can disagree.
target: Luciferin 4-monooxygenase (Photinus pyralis) (UniProt P08659); test: qHTS profiling assay for firefly luciferase inhibitor/activator using purifed enzyme and Km concentrations of substrates (counterscreen for miR-21 project); settings: purified FLuc, luminescence inhibition; series mostly up to 57.5 µM; note: nearly all actives have a fitted effect of over 55% in size
Outline: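 Purified P. pyralis luciferase, 10 nM final, with Km-level 10 uM D-luciferin and 10 uM ATP in 50 mM Tris acetate pH 7.5, 10 mM Mg acetate, 0.01% Tween-20, 0.05% BSA; 6-point qHTS titration about 60 µM downward; luminescence read.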
Potency is the fitted concentration of half-maximal effect.

Chain of Luciferin 4-monooxygenase (Photinus pyralis) (P08659 whole entry, looked up): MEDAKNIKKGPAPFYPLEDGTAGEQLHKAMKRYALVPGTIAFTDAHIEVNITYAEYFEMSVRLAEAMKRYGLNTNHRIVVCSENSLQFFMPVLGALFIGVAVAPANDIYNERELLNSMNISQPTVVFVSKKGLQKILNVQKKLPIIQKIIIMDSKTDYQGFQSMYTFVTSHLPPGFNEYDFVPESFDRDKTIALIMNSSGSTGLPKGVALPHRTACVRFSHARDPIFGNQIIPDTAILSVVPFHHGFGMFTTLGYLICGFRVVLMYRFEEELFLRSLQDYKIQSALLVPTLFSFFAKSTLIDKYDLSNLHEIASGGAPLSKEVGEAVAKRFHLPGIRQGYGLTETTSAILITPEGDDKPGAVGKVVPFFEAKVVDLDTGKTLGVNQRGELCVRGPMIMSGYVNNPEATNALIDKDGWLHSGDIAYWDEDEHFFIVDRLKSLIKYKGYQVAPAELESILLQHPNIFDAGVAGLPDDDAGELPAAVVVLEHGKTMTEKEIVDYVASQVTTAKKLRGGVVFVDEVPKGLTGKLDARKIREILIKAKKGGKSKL

SMILES	Potency	activity change, negative = inhibition
COc1cc(C(=O)N2CCN(c3ccc(Nc4ccc(C)cc4)nn3)CC2)cc(OC)c1OC	inactive	
COc1ccccc1N1CCN(C(=O)c2c(-c3c(Cl)cccc3Cl)noc2C)CC1	inactive	
CC(=O)NS(=O)(=O)c1ccc(NC(=O)C2C3C=CC(C3)C2C(=O)O)cc1 (stereo unspecified)	inactive	
COc1ccc(C(=O)COC(=O)COc2ccc(C)c(C)c2)cc1	inactive	
COc1ccc(Oc2cn[nH]c2-c2ccc(OC)cc2O)cc1	inactive	
COc1ccc(C(=O)NCC2CCCCC2)cc1S(=O)(=O)N1CCCC1	inactive	
O=S(=O)(NCCc1csc(-c2ccccc2)n1)c1cccnc1	inactive	
CCOC(=O)N1CCN(C(=O)C(=O)Nc2sc3c(c2C#N)CC(C)(C)OC3)CC1	16.9 µM (active)	
O=C1OC2(CCCCC2)CC2=C1C1O[C@](c3ccsc3)(Cc3ccccc31)O2		-0.717% [at 11.5 µM] (inactive)
CCOC(=O)c1cccc(NS(=O)(=O)c2cn(C)c(C)n2)c1	inactive	
CCCCC/C=C/C1=CC(=O)C[C@H](c2ccc(Cl)cc2)C1	inactive	
CC1(C)O[C@@H]2[C@H](O1)[C@@H](CO)O[C@H]2n1c(N2CCCCC2)nc2c(N)ncnc21	inactive	
CCOC(=O)c1c(C)[nH]c(CCC(=O)NCCCN2CCN(c3cccc(Cl)c3)CC2)c1C	inactive	
Cc1occc1-c1nnc(SCC(=O)NC2(C#N)CCCC2)n1C	inactive	
CCc1ccc(S(=O)(=O)c2nnn3c2nc(N2CCN(CC)CC2)c2sccc23)cc1	inactive	
N#Cc1c(NC(=O)C2CC(Cl)=CCC2C(=O)O)sc2c1CCCCC2 (stereo unspecified)	inactive	
COc1ccc(C(=O)Nc2ccc(F)cc2F)cc1	10.7 µM (active)	
O=[N+]([O-])c1ccc2nc(-c3ccccn3)[nH]c2c1	12 µM (active)	
COc1cccc(NC(=O)CN(C)C(=O)/C=C/c2cn(-c3ccccc3)nc2-c2cccs2)c1	inactive	
COc1cc(F)c(C2=CC(=O)CC(C)(C)C2)cc1F	inactive	
CCn1nnnc1SCC(=O)c1ccc(C)cc1C	6.75 µM (active)	
Cc1c(NC(=O)C(=O)N/N=C/c2cccs2)c(=O)n(-c2ccccc2)n1C	inactive	
Cc1cc(F)ccc1S(=O)(=O)Nc1ccc(C(=O)N(C)Cc2ccco2)cc1	inactive	
O=C(c1ccc(NS(=O)(=O)c2ccc3[nH]c(=O)[nH]c3c2)cc1)N1CCCCC1	inactive	
O=C(Nc1nnc(S(=O)(=O)N2CCCCCC2)s1)c1cccc(Br)c1	inactive and 26.9 µM (active)	
CCOc1ncccc1C(=O)OCC(=O)N1c2ccccc2CC1C (stereo unspecified)	inactive	

SMILES	Potency	activity change, negative = inhibition
CN1C(C(=O)NCc2ccco2)CC2Cn3c(nc4ccccc43)C21 (stereo unspecified)	inactive	
CC(=O)NC(c1cccs1)c1cc(Br)c2cccnc2c1O (stereo unspecified)	inactive	
CC(=O)c1ccc(S(=O)(=O)N2CCN(C(=O)/C=C/c3ccc4ccccc4n3)CC2)cc1	inactive	
COc1ccc(S(=O)(=O)N2CCN(C(C)C(=O)Nc3ccc(C(C)C)cc3)CC2)cc1 (stereo unspecified)	inactive	
Cc1cc(C)cc(NC(=O)CSc2nc3nccnc3c(=O)n2CCc2c[nH]c3ccccc23)c1	inactive	
CCn1nc(C)c(/C=N/NC(=O)Cc2ccc(Cl)cc2)c1C	15.1 µM (active)	
CCC(=O)N1CCc2cc(S(=O)(=O)NC(Cc3ccccc3)C(=O)NCc3ccccc3)ccc21 (stereo unspecified)	inactive	
CC(C)CNC(=O)C(=O)NCc1ccccc1	inactive	
NS(=O)(=O)c1ccc(NC(=O)/C=C/c2ccccc2Cl)cc1	inactive	
COc1ccc(N2C(=O)NC(NS(=O)(=O)c3ccc(Cl)cc3)(C(F)(F)F)C2=O)cc1 (stereo unspecified)	inactive	
Cc1c(NC(=O)C(C)(C)C)cccc1-c1nc2ccccc2s1	4.78 µM (active)	
Cc1cc(C)cc(OCC(=O)NNC(=O)CCN2C(=O)c3ccccc3C2=O)c1	inactive	
O=C(N/N=C/c1c[nH]c2ccccc12)c1ccccc1O	6.01 µM (active)	
COc1ccccc1/C=C/C(=O)NC(=S)N1CCOCC1	12 µM (active)	
Cc1ccc(C)c(S(=O)(=O)n2nc(C)c(S(=O)(=O)N3CCC(C)CC3)c2C)c1	inactive	
COc1ccc(CCNC(=O)c2ccc(-n3c(C)cc4c3CCCC4)cc2)cc1OC	inactive	
CCOC(=O)c1sc(/N=C/C2=C(O)CC(C)(C)CC2=O)c(C(=O)OCC)c1C	19 µM (active)	
COc1ccc(CC(=O)Nc2sc(Cc3ccccc3)c(C)c2C(N)=O)cc1	inactive	
Cc1cc(C)cc(NC(=O)C2CCCN2S(=O)(=O)c2cccc3cccnc23)c1 (stereo unspecified)	inactive	
CN(c1ccc(O)cc1)c1nc(-c2cccnc2)cs1	4.78 µM (active)	
COc1ccc(N2CCN(C3=NS(=O)(=O)C(c4cccc(Br)c4)=C3C)CC2)cc1	inactive	
CCN(C(=O)CSc1ncnc2sccc12)c1c(N)n(Cc2ccccc2)c(=O)[nH]c1=O	inactive	
CC(C)c1ccc(NC(=O)CN(C)S(=O)(=O)c2ccc3c(c2)c(=O)n(C)c(=O)n3C)cc1	inactive	
CC(C)Cc1nnc(NC(=O)CCc2ccccc2)s1	inactive	
COc1ccc(-c2csc(NC3OC(=O)c4ccccc43)n2)cc1 (stereo unspecified)	6.75 µM (active)	
CCN(CC)CCn1c2c(c(SCC(=O)Nc3nc4ccccc4s3)nc1=O)CCCC2	inactive	

SMILES	Potency	activity change, negative = inhibition
Cc1cccc(NC(=S)Nc2ccc(Cl)c(Cl)c2)c1	inactive	
COc1ccc(NC(=O)CN(C)C(=O)c2n[nH]c3ccccc23)cc1	23.9 µM (active)	
Cc1cccc(Nc2nc(C)nc(N)c2S(=O)(=O)c2ccccc2)c1	inactive	
CCCCCCOC(=O)NCC(O)c1ccccc1 (stereo unspecified)	12 µM (active)	
CC1CCCN(S(=O)(=O)c2ccc3[nH]c(=O)cc(C(=O)NCCc4ccc(Cl)cc4)c3c2)C1 (stereo unspecified)	inactive	
CCOC(=O)c1cccc(NC(=O)Cn2cnc3nc4c(cc3c2=O)CCCC4)c1	inactive	
Cc1ccnc(Nc2nc3ccccc3s2)n1	1.9 µM (active)	
Cc1c(NC(=O)c2cc(-c3ccc(Cl)s3)nc3ccccc23)c(=O)n(-c2ccccc2)n1C	inactive	
Cc1nc2ccc(S(=O)(=O)N(CC(=O)Nc3ccc(F)cc3)Cc3ccccc3)cc2s1	inactive	
Cc1ccc2nc(COc3ccc(NC(=O)COc4ccccc4F)cc3)cc(=O)n2c1	inactive	
COc1ccc(-c2onc(C)c2C)cc1S(=O)(=O)NCC1CCN(Cc2cccc(F)c2)CC1	inactive	
COc1cccc(/C=C2\SC(=N)N(c3ccc(F)cc3)C2=O)c1	inactive	
CCOC(=O)c1sc(NC(=O)c2sc(C)nc2C)nc1C	6.01 µM (active)	
Cc1cc(C)c(NC(=O)Cn2c(SCC(=O)NCc3ccccc3)nc3ccccc32)c(C)c1	inactive	
COc1ccc(C2/C(=C(/O)c3ccccc3)C(=O)C(=O)N2C)c(OC)c1 (stereo unspecified)	inactive	
CC(C)(C)Nc1nc(-c2ccccn2)nc2ccccc12	inactive	
CC(=O)c1ccc(S(=O)(=O)N(C)CCCC(=O)N(C)Cc2ccccc2F)cc1	inactive	
O=C(Nc1ccccc1)N1CCN(C2c3ccccc3-c3ccccc32)CC1	inactive	
Cc1cccc(NC(=O)CN2CCN(CC(=O)NCC3(N4CCCCC4)CCCCC3)CC2)c1C	inactive	
O=C(N/N=C\c1cccc(Br)c1)c1ccccc1-n1cccc1	inactive	
FC(F)(F)c1cc(Nc2nc3ccccc3c3nncn23)ccc1Cl	inactive	
COC(=O)c1ccc2c(c1)N(CC(=O)Nc1ccc(C)c(C)c1)C(=O)c1ccccc1S2	inactive	
CCOC(=O)c1cccc(NS(=O)(=O)c2cc(-c3cnc(C)o3)ccc2OC)c1	inactive	
COc1ccccc1C1C(C(=O)N2CCCCC2)=C(C)Nc2nc3ccccc3n21 (stereo unspecified)	inactive	
CCSc1ncc(Cl)c(C(=O)Nc2c(C(=O)c3ccccc3)oc3ccccc23)n1	inactive	
Cc1ccc(C(=O)NCC(=O)OCC(=O)Nc2cccc(S(=O)(=O)N3CCCC3)c2)cc1C	9.53 µM (active)	

SMILES	Potency	activity change, negative = inhibition
Cc1cc(C)cc(NC(=O)C(OC(=O)c2ccc(O)cc2)c2ccccc2)c1 (stereo unspecified)	inactive	
COc1cc(OC)c(NC(=O)Cc2ccc(-n3c(C)nc4cccnc43)cc2)cc1Cl	inactive	
COc1cccc(-c2nnc(SCC(=O)N3CCC(C)CC3)o2)c1	inactive	
CCC(C(=O)OC)n1cnc2c(oc3ccccc32)c1=O (stereo unspecified)	inactive	
CN(C(=O)c1ccc2c(c1)N(Cc1cccc(Cl)c1)C(=O)c1ccccc1S2=O)C1CCCCC1 (stereo unspecified)	inactive	
CSc1ncc(C(=O)NCCCc2ccccc2)c(C)n1	inactive	
CCN(CC)c1ccc(C(=O)N/N=C/c2ccc(N3CCOCC3)cc2)cc1	inactive	
CCOC(=O)c1cc2c(nc1NC(=S)Nc1ccccc1)CC(C)(CC)OC2 (stereo unspecified)	inactive	
Cc1ccc(N/N=C2\COC(C)(C)CC2=O)cc1	7.57 µM (active)	
CS(=O)(=O)c1ccc2c(c1)SC1=NC(=O)/C(=C/c3ccco3)C(=N)N12	10.7 µM (active)	
CC(=O)N1CCCc2cc(S(=O)(=O)N3CCC(C(=O)NCc4ccc(C)cc4)CC3)ccc21	inactive	
CCOC(=O)c1cnc2c(C)cc(C)cc2c1Nc1ccc(N2CCOCC2)cc1	inactive	
CCOC(=O)CCc1c(C)c(C#N)c2[nH]c3ccccc3n2c1=O	inactive	
CN(C)c1nc(NN)nc(Nc2ccc(F)cc2)n1	inactive	
COc1ccc(C(=O)Nc2c(Cl)cc(Cl)cc2C(=O)N2CCC(C)CC2)cc1	inactive	
COc1ccc(NC(=O)c2ccc3nc(C(C)C)oc3c2)cc1OC	inactive	
O=C(Nc1ccon1)c1cccc(Cl)c1	inactive	
CCc1nc2sc(C(=O)O)c(N)c2c2c1CCCC2	inactive	
Cc1cccc(NC(=O)Nc2cccc(Oc3c(F)c(F)c(F)c(F)c3F)c2)c1	inactive	
O=C(CC1C(=O)N(c2ccccc2)C(=O)N1CCc1cccs1)Nc1ccc(F)cc1 (stereo unspecified)	inactive	
CCc1nonc1NC(=O)c1oc2ccc(Cl)cc2c1C	inactive	
Cc1cccc(C)c1NC(=O)COC(=O)c1ccccc1O	inactive	
COc1cccc(OCC(=O)Nc2ccccc2C(N)=O)c1	4.78 µM (active)	

Source: PubChem BioAssay AID588342 (National Center for Advancing Translational Sciences (NCATS), 2011)
